Where “and” joins values, the source holds several entries; their conditions need not be identical. Equal values may be shown once. Results filed as inconclusive are left out. Entries that show only a call come without a potency. Some structures have more than one record in an assay (separate samples or runs), and their calls can disagree. Calls of active or inactive are those of the source. Calls follow the shape of the dose curve; as a rule, active = well fitted cell-killing curve with a large enough effect in the repeat runs; inconclusive = weak or mixed curves, or effect the other way; inactive = flat fitted curve, though single readings scatter.
Experiment: qHTS RealTime-Glo MT Cell Viability Assay in HEK293 cells - 32 hour (AID 1224868); also: nearly all actives have a fitted effect of over 50% in size; as to activity change, negative = cytotoxic: top concentration of the series differs between compounds
Conditions: RealTime-Glo luminescence; series mostly up to 76.8 µM; activity change, negative = cytotoxic: at the top concentration
Source text: National Center for Advancing Translational Sciences [NCATS]
NIH Chemical Genomics Center [NCGC]
U.S. Environmental Protection Agency [EPA]
National Institutes of Environmental Health Sciences [NIEHS]
National Toxicology Program [NTP]
U.S. Food and Drug Administration [FDA]
Measure of cell viability is critical in the cell-base assay. Analysis of cell viability is necessary for the characterization of cell responses to cytotoxic drugs and environmental stress. A RealTime-Glo MT Cell Viability Assay to monitor cell viability in real time of continues cell culture during 40 hours of compound treatment was used to screen Tox21 10K library compounds in Hek293 cells. The RealTime-Glo MT Cell Viability Assay is a nonlytic, homogeneous, bioluminescent method to measure cell viability in real time using a simple, plate-based method. The assay involves adding NanoLuc luciferase and a cell-permeant prosubstrate to cells in culture. Viable cells reduce the proprietary prosubstrate to generate a substrate for NanoLuc luciferase. This substrate diffuses from cells into the surrounding culture medium, where it is rapidly used by the NanoLuc Enzyme to produce a luminescent signal. The signal correlates with the number of viable cells, making the assay well suited for cytotoxicity studies.
Tox21 Assay Protocol Summary:
The mixture of Hek293 cell suspension and reagents were dispensed at 600cells/6 ul/well in 1536-well tissue culture treated black solid bottom plates using a Multidrop dispenser. After the assay plates were incubated at a 37 C/5% CO2 incubator for 5 hours, 23 nL of compounds dissolved in DMSO, positive and negative controls was transferred to the assay plate by a pintool work station. The plates were incubated at 37 C for 40 hours. The luminescence intensity were measured at 0h, 8h, 16h, 24h, 32h and 40h time points using ViewLux plate reader during compound treatment.
Potency is read from the fitted curve at half-maximal effect.

Structure (SMILES)	activity change, negative = cytotoxic	Potency
O=[N+]([O-])C(CO)(CO)CO	16% (inactive)	
OC[C@@H](O)[C@@H](O)[C@H](O)[C@@H](O)CO		inactive
O=C(Cl)c1c(Cl)c(Cl)c(C(=O)Cl)c(Cl)c1Cl		inactive
CCC(C)C=O (stereo not given)		inactive and 3.47 µM (active)
O=[N+]([O-])c1cc(N(CCO)CCO)ccc1NCCO		inactive
Cc1cc(Cc2ccc(N)c(C)c2)ccc1N		inactive
CCCCC(CC)COC(=O)/C=C\C(=O)OCC(CC)CCCC (stereo not given)		inactive
Cc1cc(=O)[nH]c(C(C)C)n1		inactive
O=C(Oc1ccccc1)c1ccc(O)cc1	-9.35% (inactive)	
CC1=CC[C@H]2C[C@@H]1C2(C)C		inactive
Oc1ccc(OCc2ccccc2)cc1		1.07 µM (active) and inactive
CCCCOCCOCCOC(=O)CCCCC(=O)OCCOCCOCCCC		inactive
Nc1cc(-c2ccncc2)c[nH]c1=O		inactive
CCCCCCCCCC(=O)O		inactive
OCC#CCO		inactive
CCc1ccc(O)cc1		inactive
CC#C[C@]1(O)CC[C@H]2[C@@H]3CCC4=CC(=O)CCC4=C3[C@@H](c3ccc(N(C)C)cc3)C[C@@]21C		49 µM (active)
CC(C)(CO)COC(=O)C(C)(C)CO		inactive
CC1(C)CC(N=C=O)CC(C)(CN=C=O)C1 (stereo not given)		inactive
Cc1ccc(C)c(C)c1		inactive

Structure (SMILES)	activity change, negative = cytotoxic	Potency
Nc1c(S(=O)(=O)O)cc(Br)c2c1C(=O)c1ccccc1C2=O		inactive
CC1=C(CC(=O)O)c2cc(F)ccc2/C1=C\c1ccc(S(C)=O)cc1 (stereo not given)		inactive
Clc1cc(Cl)c(Cl)cc1Cl		inactive
C[C@@H]1O[C@@H](OC[C@H]2O[C@@H](Oc3c(-c4ccc(O)c(O)c4)oc4cc(O)cc(O)c4c3=O)[C@H](O)[C@@H](O)[C@@H]2O)[C@H](O)[C@H](O)[C@H]1O		inactive
CC(C)(N=C=O)c1cccc(C(C)(C)N=C=O)c1	1.77% (inactive)	
O=C(c1cc(O)c(O)c(O)c1)c1ccc(O)c(O)c1O		inactive
CCCCNC(N)=O		inactive
COC(=O)Nc1nc2ccc(Sc3ccccc3)cc2[nH]1		692 nM (active) and 848 nM (active)
CCCCC/C=C\C/C=C\CCCCCCCC(=O)OC		inactive
CCCCC(CC)COC(C)=O (stereo not given)		inactive
C=C1CC[C@H](O)CC1=C/C=C1\CCC[C@]2(C)[C@@H]([C@H](C)/C=C/[C@H](C)C(C)C)CC[C@@H]12		48.5 µM (active) and 43.6 µM (active)
O=S(=O)(Oc1ccc(Cl)cc1Cl)c1ccccc1	-23.6% (inactive)	
C=CC(=O)OCCCCCCCC(C)C	3.83% (inactive)	
ClC1=C(Cl)C(Cl)(Cl)C(Cl)=C1Cl		39.1 µM (active)
CCOC(=O)/C=C\C(=O)OCC		inactive
CC(C)(C)C(=O)C1C(=O)c2ccccc2C1=O		inactive
CN(C)c1cccc(O)c1		inactive
Clc1ccc(Cl)c(Cl)c1Cl		inactive
O=S(=O)(O)c1cc(S(=O)(=O)O)c2c(N=Nc3ccccc3)c(O)ccc2c1	-20.2% (inactive)	
CNC[C@H](O)[C@@H](O)[C@H](O)[C@H](O)CO		inactive
